Bioassay records (PubChem)
T cruzi growth-1 = blocks T. cruzi growth in NIH3T3 culture | T. cruzi beta-gal in NIH3T3, GalScreen luminescence, 90 h | inhibition, % at 8.34 µM | 77,000 tested, 5.9% active | AID 624255;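 active = mean inhibition above about 93%, with at least 55% of replicates each passing it, limit read from the data, passing the limit was not always enough; inconclusive = only one of those two conditions holds; inactive = neither condition holds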
C diff growth = blocks growth of Clostridium difficile; Clostridium difficile clinical isolate growth, OD600, 24 h; active compounds read low; growth activity, negative = inhibition, % at 16 µg/mL (by protocol); 86,000 tested, 0.25% active; AID 1259249;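 active = mean growth activity at or below -80% and every replicate also at or below -80%; inconclusive = mean at or below -80% but some replicate above -80%; inactive = mean growth activity above -80%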;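 also: 0% = DMSO wells and -100% = levofloxacin 16 µg/mL wells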
Pf Dd2 growth = inhibitors of Plasmodium falciparum Dd2 growth; P. falciparum Dd2 growth, SYBR Green, 72 h; active compounds read low; AID 1159554; 94,000 tested, 2.3% active; activity change, % at 10 µM; in the data active = activity change below about -80%; inconclusive = no clear call, values can overlap the other calls
T cruzi growth-2 = inhibitors of T. cruzi proliferation. 5,600 tested, 72% active. shares compounds with T cruzi growth-1. inhibition, % at 8.35 µM. AID 651739. T. cruzi beta-gal in NIH3T3, GalScreen luminescence, 90 h;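 active = mean replicate inhibition above about 95% and at least 55% of replicates individually reaching it, limit read from the data; inconclusive = only one of the two criteria is met; inactive = neither criterion is met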
T cruzi growth-3 = inhibitors of T. cruzi proliferation. shares compounds with T cruzi growth-1. T. cruzi beta-gal in NIH3T3, GalScreen luminescence, 90 h. inhibition, % at 2.09 µM. 5,600 tested, 21% active. AID 651740;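 active = mean inhibition above about 95%, with at least 55% of replicates also reaching it, limit read from the data; inconclusive = meets just one of the two conditions; inactive = meets neither condition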;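 also: plate controls were neutral control median for no effect and positive control median for full effect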
NIH3T3 tox = cytotoxicity in mouse NIH/3T3 fibroblasts | shares compounds with T cruzi growth-1 | NIH/3T3 viability, CellTiter-Glo ATP luminescence, 90 h | cytotoxicity (signal decrease), % at 8.35 µM | 5,600 tested, 14% active;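 active = mean signal decrease across replicates above about 35% based on untreated-well scatter, with enough replicates individually passing, limit read from the data; inconclusive = no rule stated though some were filed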;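 also: 0% = median of neutral control wells and 100% = median of positive control wells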
NIH3T3 tox 2 = cytotoxicity in mouse NIH/3T3 fibroblasts | NIH/3T3 viability, CellTiter-Glo ATP luminescence, 90 h | shares compounds with T cruzi growth-1 | inhibition, % at 24.9 µM | AID 651744 | 5,600 tested, 56% active;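 active = mean loss of cell viability signal at or above a set limit, and enough replicates individually reaching it; inconclusive = meets only the mean limit or only the replicate share; inactive = meets neither condition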;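 also: 0% = median of neutral control wells and 100% = median of positive control wells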
Numbers without * were called inactive; ? = inconclusive; · = no result shown. This is a sample that favours compounds with a hit; in the whole collection about 6.8% have one here.

SMILES	T cruzi growth-1	C diff growth	Pf Dd2 growth	others
Cc1noc(C)c1NC(=O)Nc1ccc2c(c1)C(=O)N([C@H](C)CO)C[C@@H](C)[C@H](CN(C)S(C)(=O)=O)OCCCC[C@@H](C)O2	3	-2	17
C[C@@H]1CN([C@@H](C)CO)C(=O)c2cc(NS(=O)(=O)c3ccc(F)cc3)ccc2O[C@@H](C)CCCCO[C@H]1CN(C)C(=O)c1ccccc1	22	4	-23
C[C@H](CO)N1C[C@H](C)[C@H](CN(C)Cc2cccc(F)c2)Oc2ncc(C3=CCCCC3)cc2C1=O	·	26	3
CCN(C[C@@H]1N[C@H](CO)[C@H]1c1ccc(C2=CCCC2)cc1)C(=O)c1ccncc1	93	-3	-52
C[C@@H]1CCCCO[C@H](CN(C)C(=O)Nc2cccc3ccccc23)[C@@H](C)CN([C@H](C)CO)C(=O)c2cc(NC(=O)Nc3ccccc3)ccc2O1	39	-4	17
COc1ccc2c3c([nH]c2c1)[C@H](CO)N(Cc1ccc(Cl)cc1)CC31CN(S(C)(=O)=O)C1	·	-2	-7
O=C([C@@H]1[C@@H](CO)[C@@H]2Cn3c(cccc3=O)[C@H]1N2CC1CC1)N1CCc2ccccc2C1	121*	-10	·	T cruzi growth-2=-8;T cruzi growth-3=-10;NIH3T3 tox=18;NIH3T3 tox 2=12
C[C@H]1CN([C@@H](C)CO)S(=O)(=O)c2ccc(C3=CCCCC3)cc2O[C@H]1CN(C)S(C)(=O)=O	64	0	20
COCC(=O)N1CC[C@@H]2[C@H]1c1cc(C#Cc3ccc(OC)cc3)ccc1N[C@@H]2CO	42	-20	-18
CN1C[C@H](O)COC[C@@H]2O[C@@H](CC(=O)N3CCN(c4ccccc4)CC3)CC[C@H]21	?	-3	-32	T cruzi growth-2=102*;T cruzi growth-3=27;NIH3T3 tox=4;NIH3T3 tox 2=-6
C[C@@H]1CN([C@@H](C)CO)S(=O)(=O)c2ccc(C#CC3CC3)cc2O[C@@H]1CN(C)C(=O)Cc1ccncc1	88	-3	-52
C[C@@H]1CN([C@@H](C)CO)C(=O)c2cc(NS(=O)(=O)c3ccc(Cl)cc3)ccc2O[C@@H]1CN(C)CC1CC1	-26	0	5
CC(=O)N(C)C[C@@H]1Oc2ncc(C#CCC3CCCC3)cc2C(=O)N([C@@H](C)CO)C[C@H]1C	31	-6	-9
Cc1ccc(S(=O)(=O)N2CC[C@@H]3[C@@H](CO)Nc4ccc(C#Cc5ccccc5F)cc4[C@@H]32)cc1	102*	-17	-4	T cruzi growth-2=97*;T cruzi growth-3=102*;NIH3T3 tox=31;NIH3T3 tox 2=10
COc1cccc(C#Cc2ccc([C@H]3[C@H](C#N)N(C(=O)C4CC4)[C@H]3CO)cc2)c1	104*	-3	-39	T cruzi growth-2=106*;T cruzi growth-3=76;NIH3T3 tox=6;NIH3T3 tox 2=42*
O=C(Cc1ccccn1)N[C@H]1CC[C@@H](CCNS(=O)(=O)c2cccc(F)c2)O[C@H]1CO	-39	·	-10
NCC[C@H]1CC[C@@H](NC(=O)C2CC2)[C@H](CO)O1	·	1	28
C[C@@H]1CN([C@@H](C)CO)C(=O)c2cc(NC(=O)c3ccncc3)ccc2O[C@@H]1CN(C)Cc1ccc(C(=O)Nc2ccccc2N)cc1	·	1	-73
C[C@H]1CN([C@@H](C)CO)S(=O)(=O)c2ccc(C#CC3CC3)cc2O[C@H]1CN(C)C(=O)Cc1ccncc1	90	2	-68
C[C@@H]1CN([C@H](C)CO)S(=O)(=O)c2ccc(-c3ccc(C(=O)N(C)C)cc3)cc2O[C@@H]1CN(C)C(=O)C1CCCCC1	43	11	-66
C[C@@H](NC(=O)C[C@@H]1CC[C@@H]2[C@H](COC[C@H](O)CN2Cc2cc(F)ccc2F)O1)c1ccccc1	-9	8	-57
CCCC#Cc1cnc2c(c1)C(=O)N([C@@H](C)CO)C[C@@H](C)[C@H](CN(C)S(=O)(=O)c1cccc(OC)c1)O2	89	0	-48
